From PubChem BioAssay
Most compounds without a hit are left out; they make up all but 6.5% or so of the library.
HT1080 IDH1KD tx = qHTS for induction of synthetic lethality in tumor cells producing 2HG: qHTS for the HT-1080-IDH1KD cell line | HT-1080 IDH1 knockdown viability, ATP luminescence, 48 h | Potency, µM (series often up to 46.1 µM), inactives show at the highest dose activity, negative = toxicity, hits mostly cytotoxic | actives 2% (n = 360,000) | AID 686971, 2013;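 note: potency is the fitted concentration of half-maximal effect; 0% = DMSO wells and -100% = cell-free medium wells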
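In this qHTS, HT-1080 cells depleted of IDH1 are exposed for 48 h at 37 °C to compound titrations. Toxicity is scored from CellTiter-Glo luminescence, with DMSO as full viability and medium alone as none.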
TGFb SMAD3 inh = qHTS for Inhibitors of TGF-b; HepG2 CAGA-GFP TGF-b/SMAD3 reporter, GFP fluorescence, 18 h; TGF-beta stimulated, 500 pg/mL final; Potency, µM (doses to about 46.1 µM), for inactives: top-dose activity, negative = inhibition, usual class: inhibitors; actives 1.2% (n = 410,000); AID 588855, 2011; note: potency is the fitted concentration of half-maximal effect; % is set by controls: 0 for no effect and ±100 for the full control effect; nearly all actives have a fitted effect of over 65% in size
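HEPG2 CAGA-GFP, 1000 cells/well; 2 h settle, 37 C; cpd via pin tool; TGF-b 500 pg/mL final; 18 h, 37 C; GFP imaging ex488/em500-530; %Activity normalised to -TGF-b and +DMSO controls; CRC fit, curve class.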
Giardia kill = Small Molecules that selectively kill Giardia lamblia: qHTS; actives 0.15% (n = 340,000); Giardia lamblia trophozoite viability; activity change, % at 7.66 µM, hits read low; in the data active = activity change below about -80%; inconclusive = between about -30% and that limit;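 note: parasites exposed to compound for two days anaerobically before the ATP read; % is set by controls: 0 for no effect and ±100 for the full control effect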
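Killing of trophozoites was scored by loss of ATP luminescence after a 48 hrs anaerobic exposure to compounds at 37 deg C, using 100 cells per well.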
HepG2 tox = qHTS for Inhibitors of TGF-b: Cytotox Counterscreen; HepG2 CAGA-GFP viability, ATP luminescence, 18 h; Potency, µM (highest dose often 46.1 µM), without a hit: at the highest dose activity change, negative = cytotoxicity, hits mostly cytotoxic; actives 0.76% (n = 410,000); note: potency is the fitted concentration of half-maximal effect
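HepG2 CAGA-GFP cells (1000/well, DMEM with 1% FBS) received compound, then TGF-beta at 500 pg/mL final, and were incubated 18 hours at 37 degrees C. Viability was read by CellTiter-Glo luminescence. Media-only wells were set as complete cell-killing and DMSO as no toxicity.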
HT1080-NT tox = qHTS for induction of synthetic lethality in tumor cells producing 2HG: qHTS for the HT-1080-NT fibrosarcoma cell line. HT-1080-NT fibrosarcoma viability, CellTiter-Glo ATP luminescence, 48 h. Potency, µM (doses to about 46.1 µM), for the others: top-dose activity, negative = less viability, most hits filed as cytotoxic. actives 1.6% (n = 360,000);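 note: NT is the 2HG producing partner of a matched IDH1 knockdown line; potency is the fitted concentration of half-maximal effect; 0% = DMSO-treated cells and -100% = media-only wells without cells; nearly all actives have a fitted effect of over 55% in size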
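HT-1080-NT; 750 cells/well; 5% FBS RPMI; 48 h compound, 37 degrees C; CellTiter-Glo luminescence; curve fitting and curve-class assignment.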
IL-1B inflam inh = qHTS for Inhibitors of Inflammasome Signaling: IL-1-beta AlphaLISA Primary Screen. activity change, % at 57.5 µM. AID 743279, 2014. THP-1 LPS/ATP IL-1B secretion, AlphaLISA, 16 h; active compounds read low. actives 4.7% (n = 360,000); in the data active = activity change below about -50%; inconclusive = mostly about -30% to -49%; note: % is set by controls: 0 for no effect and ±100 for the full control effect
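Secreted IL-1B measured by AlphaLISA bead assay after 16 h compound exposure of THP-1 cells; compounds (final up to 57.5 uM) added 1 h before LPS (250 ng/mL) and ATP (1.25 mM) stimulation; lower signal means less secretion.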
An asterisk follows results filed as active. Unless noted, calls come from the whole dose curve; as a rule, active = well fitted curve in the direction sought with a large enough effect; inconclusive = small, poorly fitted or top-dose-only effect, or another doubt; inactive = no such curve, though single readings can be large; an effect the other way counts as inactive or inconclusive.

Results for Cc1ccc(-c2ccc(=O)n(Cc3c(F)cccc3Cl)n2)cc1 ?
HT1080 IDH1KD tx: -8%; TGFb SMAD3 inh: inconclusive; Giardia kill: -11; HepG2 tox: -9%; HT1080-NT tox: -12%; IL-1B inflam inh: -29

Results for Cc1cc(Cl)c(OCCCNC2CCCC2)c(Br)c1 ?
HT1080 IDH1KD tx: 21µM*; TGFb SMAD3 inh: inconclusive; Giardia kill: -12; HepG2 tox: -52%; HT1080-NT tox: inconclusive; IL-1B inflam inh: -73*

Results for O=C(Nc1ccc2c(c1)OCCO2)C(c1ccncc1)n1c(=O)c(-c2cc3ccccc3[nH]2)nc2ccccc21 (stereo not given) ?
HT1080 IDH1KD tx: inconclusive; HT1080-NT tox: inconclusive; IL-1B inflam inh: -19

How did COCCn1c(SCC(=O)Nc2sccc2C(N)=O)nc2cc(Cl)ccc2c1=O do in these assays?
HT1080 IDH1KD tx: inconclusive; TGFb SMAD3 inh: -12%; Giardia kill: 1; HepG2 tox: -32%; HT1080-NT tox: inconclusive; IL-1B inflam inh: -54*

What do the screens show for `CC(C)(C)c1ccc(NC(=O)COC(=O)c2ccc(NS(=O)(=O)c3ccc(F)c(F)c3)cc2)cc1`?
HT1080 IDH1KD tx: -15%; TGFb SMAD3 inh: 14µM*; Giardia kill: 20; HepG2 tox: -46%; HT1080-NT tox: 0%; IL-1B inflam inh: inconclusive

Results for O=C(Nc1ccc(Cl)cn1)c1cccc2ccccc12 ?
HT1080 IDH1KD tx: 12µM*; TGFb SMAD3 inh: 0%; Giardia kill: -5; HepG2 tox: 2%; HT1080-NT tox: inconclusive; IL-1B inflam inh: 0

Results for CCCCNc1c(-c2ccc(-c3ccc(C(C)=O)cc3)c(OC)c2)nc2cc(C)ccn12 ?
HT1080 IDH1KD tx: inconclusive; TGFb SMAD3 inh: inconclusive; Giardia kill: -5; HepG2 tox: -26%; HT1080-NT tox: inconclusive; IL-1B inflam inh: -51*

How did COc1cc(C(=O)Nc2ccncc2)c([N+](=O)[O-])cc1OC do in these assays?
HT1080 IDH1KD tx: -8%; TGFb SMAD3 inh: 6%; Giardia kill: 13; HepG2 tox: -1%; HT1080-NT tox: -4%; IL-1B inflam inh: 23

What do the screens show for `O=C(Nc1ccc(N2CCCCC2)cc1)c1ccc([N+](=O)[O-])o1`?
HT1080 IDH1KD tx: 2.3µM*; TGFb SMAD3 inh: inconclusive; Giardia kill: -85*; HepG2 tox: -68%; HT1080-NT tox: 4.6µM*; IL-1B inflam inh: -99*

Results for CC(=O)c1sc(N/N=C\c2ccc(N(C)C)cc2)nc1C ?
HT1080 IDH1KD tx: -7%; TGFb SMAD3 inh: 0%; Giardia kill: 13; HepG2 tox: 0%; HT1080-NT tox: 4%; IL-1B inflam inh: 37

Results for CCCSc1nsc(NC(=O)C(c2ccccc2)c2ccccc2)n1 ?
HT1080 IDH1KD tx: inconclusive; TGFb SMAD3 inh: 18µM*; Giardia kill: -9; HepG2 tox: 6.3µM*; HT1080-NT tox: inconclusive; IL-1B inflam inh: -9

How did O=C(O)CCc1ccc(-c2ccc(Cl)cc2)o1 do in these assays?
HT1080 IDH1KD tx: -1%; TGFb SMAD3 inh: 16%; Giardia kill: 7; HepG2 tox: -5%; HT1080-NT tox: -3%; IL-1B inflam inh: -3

Results for COCCCNC(=O)C[C@H]1C[C@H](C(=O)N(C(C)C)C(C)C)[C@@]2(C)c3[nH]c4cc(-c5ccco5)ccc4c3CCN2C1=O ?
HT1080 IDH1KD tx: 1%; TGFb SMAD3 inh: 11µM*; Giardia kill: 4; HepG2 tox: -22%; HT1080-NT tox: -3%; IL-1B inflam inh: inconclusive

What do the screens show for `CCOc1ccc2nc(NC(=O)c3ccoc3C)sc2c1`?
HT1080 IDH1KD tx: 3.7µM*; TGFb SMAD3 inh: -15%; Giardia kill: -20; HepG2 tox: 1.8µM*; HT1080-NT tox: 2.3µM*; IL-1B inflam inh: inconclusive

How did CCOC(=O)c1c(C)[nH]c(C(=O)N(C)Cc2cccc(OC)c2OC)c1C do in these assays?
HT1080 IDH1KD tx: -4%; TGFb SMAD3 inh: -11%; Giardia kill: -28; HepG2 tox: -9%; HT1080-NT tox: -2%; IL-1B inflam inh: 8

What do the screens show for `CS(=O)(=O)c1ccc2nc(NC(=O)c3ccco3)sc2c1`?
HT1080 IDH1KD tx: inconclusive; TGFb SMAD3 inh: -18%; Giardia kill: -15; HepG2 tox: -36%; HT1080-NT tox: inconclusive; IL-1B inflam inh: 40

Results for CCCCn1nnnc1C(c1cc2ccccc2o1)N1CCN(CCN(C)C)CC1 (stereo not given) ?
HT1080 IDH1KD tx: -1%; HT1080-NT tox: inconclusive; IL-1B inflam inh: -5

What do the screens show for `COc1cccc(CCN2CCC(CNS(=O)(=O)c3cc(-c4cc(C)no4)ccc3OC)CC2)c1`?
HT1080 IDH1KD tx: inconclusive; TGFb SMAD3 inh: inconclusive; Giardia kill: -10; HepG2 tox: -43%; HT1080-NT tox: inconclusive; IL-1B inflam inh: -12

How did COc1cc2c(cc1OC)C(C)N(C(=O)c1nccnc1C(=O)O)CC2 (stereo not given) do in these assays?
HT1080 IDH1KD tx: -9%; TGFb SMAD3 inh: -23%; Giardia kill: -10; HepG2 tox: -23%; HT1080-NT tox: 4%; IL-1B inflam inh: 4

What do the screens show for `CC(C)CN1CCC(=O)N([C@H](CSc2ccccc2)Cc2ccccc2)CC1`?
HT1080 IDH1KD tx: -9%; TGFb SMAD3 inh: inconclusive; Giardia kill: 7; HepG2 tox: -30%; HT1080-NT tox: -1%; IL-1B inflam inh: -17

What do the screens show for `COC(=O)c1ccc(COc2ccccc2/C=C/C(=O)c2ccc(OCC(=O)O)cc2)cc1`?
HT1080 IDH1KD tx: inconclusive; TGFb SMAD3 inh: inconclusive; Giardia kill: -6; HepG2 tox: -21%; HT1080-NT tox: inconclusive; IL-1B inflam inh: -94*

What do the screens show for `CCCCCCCCC(=O)NC(NC(=S)N1CCOCC1)C(Cl)(Cl)Cl` (stereo not given)?
HT1080 IDH1KD tx: 11µM*; TGFb SMAD3 inh: inconclusive; Giardia kill: 1; HepG2 tox: -73%; HT1080-NT tox: inconclusive; IL-1B inflam inh: -7
